High-throughput results deposited in PubChem BioAssay by several laboratories.
In the library only some 3.6% were active in any assay of this set; here they are far more common.
Bead autofluor: counter-screen for toxin protease inhibitors: compound fluorescence. compound autofluorescence counterscreen, microsphere flow cytometry; hits give high values. fluorescence intensity (no concentration beside the values). 3.1% of 360,000 active. AID 624483; in the data active = fluorescence intensity above about 16000; inconclusive = no clear call, values can overlap the other calls
BoNT-F LC inh: BoNT/F light chain protease inhibitors, primary screen, biochemical, flow cytometry, MLPCN library; Botulinum neurotoxin type F light chain protease (Clostridium botulinum); Multiplex microsphere protease cleavage assay; inhibition, % at 10 µM; 0.22% of 360,000 active; in the data active = inhibition above about 35%, passing the limit was not always enough; inconclusive = no clear call, values can overlap the other calls
BoNT A protease: BoNT/A light chain protease inhibitors, primary screen, biochemical, flow cytometry, MLPCN library; AID 588499, 2011; multiplex microsphere protease substrate cleavage; inhibition, % at 10 µM; 0.17% of 360,000 active
Anthrax LF prot: Bacillus anthracis LF protease inhibitors, primary screen, biochemical, multiplex microsphere, MLPCN library. Lethal factor (Bacillus anthracis), P15917. multiplex microsphere protease cleavage assay. inhibition, % at 10 µM. 0.12% of 360,000 active
Target sequence (P15917 whole entry, looked up): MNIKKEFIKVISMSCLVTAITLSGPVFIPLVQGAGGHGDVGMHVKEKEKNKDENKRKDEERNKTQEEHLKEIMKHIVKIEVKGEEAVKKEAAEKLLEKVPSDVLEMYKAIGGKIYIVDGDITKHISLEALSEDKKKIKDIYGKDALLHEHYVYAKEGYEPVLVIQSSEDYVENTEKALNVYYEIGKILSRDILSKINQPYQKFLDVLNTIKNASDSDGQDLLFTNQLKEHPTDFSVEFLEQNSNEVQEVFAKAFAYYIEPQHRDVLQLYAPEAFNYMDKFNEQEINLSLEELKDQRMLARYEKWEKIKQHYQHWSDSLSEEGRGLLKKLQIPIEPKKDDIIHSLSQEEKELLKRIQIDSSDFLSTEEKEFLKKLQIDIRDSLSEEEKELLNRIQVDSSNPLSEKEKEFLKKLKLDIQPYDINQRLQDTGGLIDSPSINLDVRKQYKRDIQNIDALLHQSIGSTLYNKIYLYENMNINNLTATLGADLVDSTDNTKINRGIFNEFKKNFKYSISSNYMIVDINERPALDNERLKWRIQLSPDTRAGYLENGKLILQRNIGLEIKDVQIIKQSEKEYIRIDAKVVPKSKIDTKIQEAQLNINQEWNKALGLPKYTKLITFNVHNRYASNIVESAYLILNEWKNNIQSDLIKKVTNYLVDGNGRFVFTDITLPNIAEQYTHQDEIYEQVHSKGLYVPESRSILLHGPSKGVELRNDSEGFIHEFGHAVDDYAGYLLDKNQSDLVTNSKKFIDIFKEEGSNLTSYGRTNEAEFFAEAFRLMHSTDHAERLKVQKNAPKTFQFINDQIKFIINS
MazF activator: activators of E. coli MazEF toxin-antitoxin RNase, primary screen, biochemical, fluorescence, uHTS | FAM/BHQ RNA-DNA oligo cleavage fluorescence, 5 h | activation, % at 20 µM | 0.32% of 350,000 active | AID 504720, 2011; in the data active = activation above about 50%
Numbers stand for hits. Rule as the data show it, unless noted: active = inhibition above about 30%; inconclusive = no clear call, values can overlap the other calls; inactive = below that.

For COc1ccc(NCC(=O)Nc2ccccc2C#N)cc1Cl the results were Bead autofluor 21530, BoNT-F LC inh inactive, BoNT A protease inactive, Anthrax LF prot inactive and MazF activator inactive.
Screening O=C1C2C3C=CC(C3)C2C(=O)N1CC1CCCO1 (stereo not given) returned Bead autofluor 20157, BoNT-F LC inh inactive, BoNT A protease inconclusive, Anthrax LF prot inactive and MazF activator inactive.
O=C1C(=Cc2cccn2-c2ccc(O)cc2)C(=O)c2ccccc21 was read as Bead autofluor inactive, BoNT-F LC inh inactive, BoNT A protease inactive, Anthrax LF prot inactive and MazF activator 262.8.
For Cc1cccc(C(=O)NCCC(=O)Nc2ccc(C#N)cc2)c1 the results were Bead autofluor inactive, BoNT-F LC inh inactive, BoNT A protease inactive, Anthrax LF prot inactive and MazF activator inactive.
CN(C)S(=O)(=O)c1cccc(NC(=O)COC(=O)CNC(=O)c2cccc([N+](=O)[O-])c2)c1 was read as Bead autofluor inactive, BoNT-F LC inh inactive, BoNT A protease inactive, Anthrax LF prot inactive and MazF activator inactive.
For CC(C)=CCN1CCN(Cc2cn(C(C)C)c3ccccc23)CC1CCO (stereo not given) the results were Bead autofluor inactive, BoNT-F LC inh inactive, BoNT A protease inactive, Anthrax LF prot inactive and MazF activator inactive.
Screening CC1CN(CCOc2ccc(F)cc2)CC(C)O1 (stereo not given) returned Bead autofluor inactive, BoNT-F LC inh 36, BoNT A protease inactive, Anthrax LF prot inactive and MazF activator inactive.
For Cn1c(=O)c2c(nc(CN3CCN(C(=O)c4ccco4)CC3)n2CCc2ccccc2)n(C)c1=O the results were Bead autofluor 21635, BoNT-F LC inh inactive, BoNT A protease inactive, Anthrax LF prot inactive and MazF activator inactive.
For Cc1ccc(NC(=O)COC(=O)CC2CC3CCC2C3)cc1S(=O)(=O)N1CCOCC1 (stereo not given) the results were Bead autofluor inactive, BoNT-F LC inh inactive, BoNT A protease inactive, Anthrax LF prot inactive and MazF activator inactive.
`CC(=O)Nc1c(S(=O)(=O)c2ccccc2)c2nc3ccccc3nc2n1Cc1ccccc1` gave Bead autofluor inactive, BoNT-F LC inh inactive, BoNT A protease inactive, Anthrax LF prot inactive and MazF activator inactive.
Cc1sc2nc(SCC(=O)OC(C)C)n(C)c(=O)c2c1C was read as Bead autofluor inactive, BoNT-F LC inh inactive, BoNT A protease inactive, Anthrax LF prot inactive and MazF activator inactive.
For CCc1ccc(/C=C2\CN(CC)Cc3c2nc2ccccc2c3C(=O)O)cc1 the results were Bead autofluor 27805, BoNT-F LC inh inactive, BoNT A protease inactive, Anthrax LF prot inactive and MazF activator inactive.
Screening CCN(CC)CCNC(=O)c1cc(Nc2ccc(OC)c(OC)c2)nc2ccccc12 returned Bead autofluor inactive, BoNT-F LC inh inactive, BoNT A protease inactive, Anthrax LF prot inactive and MazF activator inactive.
Screening COc1ccc(C(=O)N2CCN(S(=O)(=O)c3ccc(Cl)cc3)CC2)cc1OC returned Bead autofluor 21574, BoNT-F LC inh inactive, BoNT A protease inactive, Anthrax LF prot inactive and MazF activator inactive.
`CCN(C(=O)CSc1nc2cc(C(=O)OC)ccc2c(=O)n1Cc1ccco1)c1cccc(C)c1` gave Bead autofluor 16983, BoNT-F LC inh inactive, BoNT A protease inactive, Anthrax LF prot inactive and MazF activator inactive.
`COCCNC(=O)C1(C)CCCN(C(=O)c2ccc3c(c2)CCO3)C1` (stereo not given) gave Bead autofluor inactive, BoNT-F LC inh inactive, BoNT A protease inactive and Anthrax LF prot inactive.
Screening COc1ccc(CCN=c2c([N+](=O)[O-])nn(-c3cccc(C)c3)n2O)cc1OC returned Bead autofluor inactive, BoNT-F LC inh 40, BoNT A protease inactive, Anthrax LF prot inactive and MazF activator inactive.
`O=C(Nc1ccc(C(F)(F)F)cc1)C1CCCN1S(=O)(=O)c1cccc2cccnc12` (stereo not given) gave Bead autofluor 16378, BoNT-F LC inh inactive, BoNT A protease inactive, Anthrax LF prot inactive and MazF activator inactive.
`Clc1cccc(N/N=C(\Cc2nc3ccccc3[nH]2)c2ccccc2)c1` gave Bead autofluor inactive, BoNT-F LC inh inactive, BoNT A protease inactive, Anthrax LF prot inactive and MazF activator 72.
O=C(Cn1ncc2c([nH]c3ccccc32)c1=O)N1CCN(c2ccccn2)CC1 was read as Bead autofluor inactive, BoNT-F LC inh inactive, BoNT A protease inactive, Anthrax LF prot inactive and MazF activator inactive.
Screening O=C(Nc1ccc(N2CCOCC2)cc1)c1cccc(S(=O)(=O)N2CCCCCC2)c1 returned Bead autofluor inactive, BoNT-F LC inh inactive, BoNT A protease inactive, Anthrax LF prot inactive and MazF activator inactive.
CC1C/C(=N/NC(=O)c2cccc(F)c2)c2ccc(O)cc2C1 (stereo not given) was read as Bead autofluor 20922, BoNT-F LC inh inactive, BoNT A protease inactive, Anthrax LF prot inactive and MazF activator inactive.
`Cc1ccc(NC(=O)/C(C#N)=C/c2ccc(C)s2)c(C)c1` gave Bead autofluor inactive, BoNT-F LC inh inactive, BoNT A protease inactive, Anthrax LF prot inactive and MazF activator 190.
For Cc1ccc(CC(NC(=O)c2ccccc2)C(=O)NC(CC(C)C)C(=O)O)cc1 (stereo not given) the results were Bead autofluor inactive, BoNT-F LC inh inactive, BoNT A protease inactive, Anthrax LF prot inactive and MazF activator inactive.
For Cc1cccc(NC(=O)C(C)Sc2nc3ccccc3c(=O)n2CCCN2CCOCC2)c1 (stereo not given) the results were Bead autofluor 18006, BoNT-F LC inh inactive, BoNT A protease inactive, Anthrax LF prot inactive and MazF activator inactive.
COc1ccccc1C(=O)Nc1nc(-c2ccc(S(=O)(=O)N3CCOCC3)cc2)cs1 was read as Bead autofluor inactive, BoNT-F LC inh inactive, BoNT A protease inactive, Anthrax LF prot inactive and MazF activator inactive.
Cn1cccc1-c1nc2ccc(NC(=O)c3ccccc3)cc2[nH]1 was read as Bead autofluor inactive, BoNT-F LC inh inactive, BoNT A protease inactive, Anthrax LF prot inactive and MazF activator inactive.
For O=C(CN1CCCCCC1)Nc1ccccc1F the results were Bead autofluor inactive, BoNT-F LC inh inactive, BoNT A protease inactive, Anthrax LF prot inactive and MazF activator inactive.
Screening COC(=O)c1c(C)n(Cc2ccco2)c2ccc(O)cc12 returned Bead autofluor 24915, BoNT-F LC inh inactive, BoNT A protease inactive, Anthrax LF prot inactive and MazF activator inactive.
Screening COCCCN1C(=O)C(CC(=O)NCc2cccc3ccccc23)CC(C(=O)N2CCCCCC2)=C1C (stereo not given) returned Bead autofluor inactive, BoNT-F LC inh inactive, BoNT A protease inactive and Anthrax LF prot inactive.
`C[C@@H]1CC2=C(C(=O)OC(C)(C)O2)[C@H](c2ccc(F)cc2)O1` gave Bead autofluor inactive, BoNT-F LC inh inactive, BoNT A protease inactive and Anthrax LF prot inactive.
`O=C(c1ccc(CNS(=O)(=O)c2ccc(F)cc2)cc1)N1CCCCCC1` gave Bead autofluor inactive, BoNT-F LC inh inactive, BoNT A protease inactive, Anthrax LF prot inactive and MazF activator inactive.
Screening CCOC(=O)C1CCN(Cc2ccc(F)c(Br)c2)CC1 returned Bead autofluor 20738, BoNT-F LC inh inactive, BoNT A protease inconclusive, Anthrax LF prot inactive and MazF activator inactive.
